Laboratory results reported in PubChem BioAssay (NCI).
The panel holds about 79,000 compounds, 15% with a hit somewhere; the sample as a whole holds those more often. Values without a mark were called inactive. The source made the active and inactive calls. Rule as the data show it: active = growth inhibition above about 70%; inactive = the rest.

Assay: NCI Yeast Anticancer Drug Screen. Data for the wt2 strain (AID 169);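 also: 0% = growth of vehicle-treated yeast cultures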
Details: S. cerevisiae wt2 strain growth inhibition, active compounds read high
Experimental: Growth inhibition of yeast strains with defined genetic alterations is measured as a screen for potential anti-cancer activity. Selected strains with alterations in DNA damage repair or cell cycle control were exposed to compounds and growth inhibition was measured relative to vehicle treated controls. The strain used in this assay is wt2

Cc1c(-c2ccccn2)ccc2ccccc12
growth inhibition (at 1.2 µM): -2% | growth inhibition (at 3.7 µM): 7% | growth inhibition (at 11.0 µM): -4% | growth inhibition (at 33.0 µM): -3% | growth inhibition (at 100.0 µM): 43%

C[C](C)(C)[Ge]([O][Ge]([c]1ccccc1)[c]1ccccc1)([O][Ge]([c]1ccccc1)[c]1ccccc1)[C](C)(C)C
growth inhibition (at 1.2 µM): -1% | growth inhibition (at 3.7 µM): 10% | growth inhibition (at 11.0 µM): 46% | growth inhibition (at 33.0 µM): 64% | growth inhibition (at 100.0 µM): 64%

CCC(C)OC(=O)Nc1ccc(C)c(NC(=O)OC(C)CC)c1 (stereo not given)
growth inhibition (at 1.2 µM): 0% | growth inhibition (at 3.7 µM): 1% | growth inhibition (at 11.0 µM): -2% | growth inhibition (at 33.0 µM): 6% | growth inhibition (at 100.0 µM): 96% (active)

CC(C)CN(CC(C)C)C(=O)c1ccc(Cl)c(Cl)c1
growth inhibition (at 1.2 µM): -3% | growth inhibition (at 3.7 µM): -5% | growth inhibition (at 11.0 µM): -5% | growth inhibition (at 33.0 µM): 74% (active) | growth inhibition (at 100.0 µM): 99% (active)

O=[N+]([O-])c1cc[n+]([O-])cc1
growth inhibition (at 1.2 µM): -3% | growth inhibition (at 3.7 µM): -2% | growth inhibition (at 11.0 µM): -3% | growth inhibition (at 33.0 µM): -11% | growth inhibition (at 100.0 µM): 99% (active)

Cc1ccc(NCCNCCO)c2c(=O)c3cc(O)ccc3sc12
growth inhibition (at 1.2 µM): 10% | growth inhibition (at 3.7 µM): 3% | growth inhibition (at 11.0 µM): 4% | growth inhibition (at 33.0 µM): 63% | growth inhibition (at 100.0 µM): 24%

Cc1cc2c3ccccc3c3ccccc3c2nn1
growth inhibition (at 1.2 µM): -4% | growth inhibition (at 3.7 µM): -3% | growth inhibition (at 11.0 µM): -3% | growth inhibition (at 33.0 µM): -3% | growth inhibition (at 100.0 µM): -6%

C=C1CCC(O)C/C1=C/C=C1\CCCC2(C)C1CCC2C(C)CCCC(C)C (stereo not given)
growth inhibition (at 1.2 µM): -8% | growth inhibition (at 3.7 µM): -14% | growth inhibition (at 11.0 µM): -18% | growth inhibition (at 33.0 µM): -27% | growth inhibition (at 100.0 µM): 22%
